Experimental data taken from ChEMBL document CHEMBL1961873, “Compounds: GSK PKIS; Assays: Nanosyn kinase panel” (2012).

Columns and labels:
[1] = target: Ribosomal protein S6 kinase alpha-6 (Homo sapiens) (UniProt Q9UK32); settings: at 1 µM;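 also: each value is a mean inhibition of RSK4 from a GSK PKIS panel screen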
[2] = target: T1, Serine/threonine-protein kinase Sgk1 (Homo sapiens) (UniProt O00141); settings: at 0.1 µM
T1 sequence (whole entry): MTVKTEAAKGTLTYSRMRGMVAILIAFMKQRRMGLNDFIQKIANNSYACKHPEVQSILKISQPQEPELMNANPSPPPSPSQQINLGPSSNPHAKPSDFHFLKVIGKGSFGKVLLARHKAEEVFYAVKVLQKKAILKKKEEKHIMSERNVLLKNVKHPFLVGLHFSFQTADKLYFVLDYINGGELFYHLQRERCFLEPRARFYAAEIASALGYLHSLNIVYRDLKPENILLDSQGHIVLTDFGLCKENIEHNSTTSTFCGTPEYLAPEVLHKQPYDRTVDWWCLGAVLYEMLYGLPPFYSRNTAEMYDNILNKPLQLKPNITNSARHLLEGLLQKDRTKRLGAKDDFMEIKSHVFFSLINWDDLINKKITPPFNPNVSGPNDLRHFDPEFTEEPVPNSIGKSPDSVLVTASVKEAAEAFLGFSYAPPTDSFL

[3] = target: T1, Serine/threonine-protein kinase Sgk1 (Homo sapiens); settings: at 1 µM
[4] = target: T2, Serine/threonine-protein kinase Sgk2 (Homo sapiens) (UniProt Q9HBY8); settings: at 0.1 µM
T2 sequence (whole entry): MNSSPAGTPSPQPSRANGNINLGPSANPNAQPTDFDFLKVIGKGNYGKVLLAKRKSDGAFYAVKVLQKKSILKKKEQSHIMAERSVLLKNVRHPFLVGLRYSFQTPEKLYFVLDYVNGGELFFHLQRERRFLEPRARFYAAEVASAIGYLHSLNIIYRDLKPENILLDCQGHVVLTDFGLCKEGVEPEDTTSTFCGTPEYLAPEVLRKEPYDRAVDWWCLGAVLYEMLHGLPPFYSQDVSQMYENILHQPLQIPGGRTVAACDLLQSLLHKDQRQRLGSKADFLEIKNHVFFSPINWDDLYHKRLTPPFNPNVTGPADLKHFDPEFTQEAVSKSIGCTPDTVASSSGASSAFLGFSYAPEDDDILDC

[5] = target: T2, Serine/threonine-protein kinase Sgk2 (Homo sapiens); settings: at 1 µM
[6] = target: T3, Serine/threonine-protein kinase Sgk3 (Homo sapiens) (UniProt Q96BR1); settings: at 0.1 µM
T3 sequence (whole entry): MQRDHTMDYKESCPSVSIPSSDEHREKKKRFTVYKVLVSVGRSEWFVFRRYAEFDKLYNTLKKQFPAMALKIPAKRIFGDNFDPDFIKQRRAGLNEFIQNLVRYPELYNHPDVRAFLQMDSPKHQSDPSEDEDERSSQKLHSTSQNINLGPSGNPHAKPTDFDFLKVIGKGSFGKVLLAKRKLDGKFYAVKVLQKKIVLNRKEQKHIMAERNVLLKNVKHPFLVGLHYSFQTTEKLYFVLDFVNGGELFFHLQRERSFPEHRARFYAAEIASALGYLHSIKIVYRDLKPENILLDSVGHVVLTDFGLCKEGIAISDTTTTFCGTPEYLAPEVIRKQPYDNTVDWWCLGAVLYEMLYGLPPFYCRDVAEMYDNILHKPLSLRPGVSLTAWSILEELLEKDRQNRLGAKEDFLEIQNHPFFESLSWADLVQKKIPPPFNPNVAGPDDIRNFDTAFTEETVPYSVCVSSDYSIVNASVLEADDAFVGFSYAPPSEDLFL

[7] = target: T3, Serine/threonine-protein kinase Sgk3 (Homo sapiens); settings: at 1 µM
[8] = target: 5'-AMP-activated protein kinase catalytic subunit alpha-1 (Homo sapiens) (UniProt Q13131); settings: at 0.1 µM
[9] = target: 5'-AMP-activated protein kinase catalytic subunit alpha-1 (Homo sapiens) (UniProt Q13131); settings: at 1 µM
[10] = target: 5'-AMP-activated protein kinase catalytic subunit alpha-2 (Homo sapiens) (UniProt P54646); settings: at 0.1 µM
[11] = target: 5'-AMP-activated protein kinase catalytic subunit alpha-2 (Homo sapiens) (UniProt P54646); settings: at 1 µM
[12] = target: T4, NUAK family SNF1-like kinase 1 (Homo sapiens) (UniProt O60285); settings: at 0.1 µM
T4 sequence (whole entry): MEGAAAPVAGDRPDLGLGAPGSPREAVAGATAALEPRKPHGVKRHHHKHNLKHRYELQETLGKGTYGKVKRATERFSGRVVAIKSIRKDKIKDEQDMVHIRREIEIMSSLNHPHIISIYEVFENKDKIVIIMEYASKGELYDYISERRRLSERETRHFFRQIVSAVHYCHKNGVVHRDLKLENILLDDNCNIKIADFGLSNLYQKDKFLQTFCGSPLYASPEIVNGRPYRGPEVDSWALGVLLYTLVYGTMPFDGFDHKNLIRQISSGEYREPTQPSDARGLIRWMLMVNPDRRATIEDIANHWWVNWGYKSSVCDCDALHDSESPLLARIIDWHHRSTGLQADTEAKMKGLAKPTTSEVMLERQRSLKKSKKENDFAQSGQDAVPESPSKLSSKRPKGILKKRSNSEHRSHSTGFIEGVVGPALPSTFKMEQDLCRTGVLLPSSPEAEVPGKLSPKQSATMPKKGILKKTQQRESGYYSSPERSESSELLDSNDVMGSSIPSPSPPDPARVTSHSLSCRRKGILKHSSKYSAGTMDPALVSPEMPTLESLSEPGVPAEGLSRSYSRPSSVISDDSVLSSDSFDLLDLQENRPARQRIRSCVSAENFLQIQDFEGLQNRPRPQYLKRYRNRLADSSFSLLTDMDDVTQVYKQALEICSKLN

[13] = target: T4, NUAK family SNF1-like kinase 1 (Homo sapiens); settings: at 1 µM
[14] = target: T5, Serine/threonine-protein kinase BRSK1 (Homo sapiens) (UniProt Q8TDC3); settings: at 0.1 µM
T5 sequence (whole entry): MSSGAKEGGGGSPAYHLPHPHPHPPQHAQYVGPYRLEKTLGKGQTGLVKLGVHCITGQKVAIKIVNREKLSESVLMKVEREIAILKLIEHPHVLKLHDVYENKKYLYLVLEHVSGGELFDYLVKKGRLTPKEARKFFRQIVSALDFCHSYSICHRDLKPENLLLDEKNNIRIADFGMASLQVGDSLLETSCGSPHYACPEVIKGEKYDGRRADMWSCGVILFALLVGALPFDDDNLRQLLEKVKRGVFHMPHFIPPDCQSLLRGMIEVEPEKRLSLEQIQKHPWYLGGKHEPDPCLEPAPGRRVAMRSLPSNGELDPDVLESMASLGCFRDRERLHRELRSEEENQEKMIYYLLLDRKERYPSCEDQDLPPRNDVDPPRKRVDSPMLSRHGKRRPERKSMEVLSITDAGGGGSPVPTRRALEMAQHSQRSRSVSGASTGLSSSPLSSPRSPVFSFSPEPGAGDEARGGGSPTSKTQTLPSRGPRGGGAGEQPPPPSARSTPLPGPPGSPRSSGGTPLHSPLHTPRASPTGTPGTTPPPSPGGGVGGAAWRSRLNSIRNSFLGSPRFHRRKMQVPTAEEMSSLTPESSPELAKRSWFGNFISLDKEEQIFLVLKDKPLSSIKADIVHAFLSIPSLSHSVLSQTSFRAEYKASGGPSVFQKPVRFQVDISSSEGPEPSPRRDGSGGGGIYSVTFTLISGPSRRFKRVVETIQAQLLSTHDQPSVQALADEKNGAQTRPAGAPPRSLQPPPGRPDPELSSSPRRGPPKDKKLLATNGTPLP

[15] = target: T5, Serine/threonine-protein kinase BRSK1 (Homo sapiens); settings: at 1 µM
[16] = target: T6, Serine/threonine-protein kinase BRSK2 (Homo sapiens) (UniProt Q8IWQ3); settings: at 0.1 µM
T6 sequence (whole entry): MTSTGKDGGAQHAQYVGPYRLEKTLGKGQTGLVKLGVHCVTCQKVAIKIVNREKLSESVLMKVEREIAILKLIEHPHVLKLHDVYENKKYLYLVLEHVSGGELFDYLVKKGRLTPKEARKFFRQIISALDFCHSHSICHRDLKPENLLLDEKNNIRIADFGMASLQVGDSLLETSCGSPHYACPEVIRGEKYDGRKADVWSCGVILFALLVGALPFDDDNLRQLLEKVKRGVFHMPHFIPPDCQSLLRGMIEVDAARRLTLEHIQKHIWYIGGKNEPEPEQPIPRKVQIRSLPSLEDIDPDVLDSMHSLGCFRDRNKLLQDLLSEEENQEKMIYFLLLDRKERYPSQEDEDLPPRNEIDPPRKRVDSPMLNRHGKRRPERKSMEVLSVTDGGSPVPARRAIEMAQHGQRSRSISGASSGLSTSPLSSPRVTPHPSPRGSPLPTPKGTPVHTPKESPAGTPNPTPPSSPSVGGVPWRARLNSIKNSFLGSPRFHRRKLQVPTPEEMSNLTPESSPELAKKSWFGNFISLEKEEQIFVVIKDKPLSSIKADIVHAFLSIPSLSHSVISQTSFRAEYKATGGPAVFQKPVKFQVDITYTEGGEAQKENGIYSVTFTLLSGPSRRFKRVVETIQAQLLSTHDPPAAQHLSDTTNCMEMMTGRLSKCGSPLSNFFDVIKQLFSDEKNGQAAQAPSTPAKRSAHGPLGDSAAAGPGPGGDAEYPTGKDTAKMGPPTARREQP

[17] = target: T6, Serine/threonine-protein kinase BRSK2 (Homo sapiens); settings: at 1 µM
[18] = target: Calcium/calmodulin-dependent protein kinase type 1D (Homo sapiens) (UniProt Q8IU85); settings: at 0.1 µM
[19] = target: Calcium/calmodulin-dependent protein kinase type 1D (Homo sapiens) (UniProt Q8IU85); settings: at 1 µM
[20] = target: Calcium/calmodulin-dependent protein kinase type II subunit alpha (Homo sapiens) (UniProt Q9UQM7); settings: at 0.1 µM;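 also: reported values are averages (mean inhibition of CAMK2A)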
Chain of Calcium/calmodulin-dependent protein kinase type II subunit alpha (Homo sapiens) (Q9UQM7 whole entry): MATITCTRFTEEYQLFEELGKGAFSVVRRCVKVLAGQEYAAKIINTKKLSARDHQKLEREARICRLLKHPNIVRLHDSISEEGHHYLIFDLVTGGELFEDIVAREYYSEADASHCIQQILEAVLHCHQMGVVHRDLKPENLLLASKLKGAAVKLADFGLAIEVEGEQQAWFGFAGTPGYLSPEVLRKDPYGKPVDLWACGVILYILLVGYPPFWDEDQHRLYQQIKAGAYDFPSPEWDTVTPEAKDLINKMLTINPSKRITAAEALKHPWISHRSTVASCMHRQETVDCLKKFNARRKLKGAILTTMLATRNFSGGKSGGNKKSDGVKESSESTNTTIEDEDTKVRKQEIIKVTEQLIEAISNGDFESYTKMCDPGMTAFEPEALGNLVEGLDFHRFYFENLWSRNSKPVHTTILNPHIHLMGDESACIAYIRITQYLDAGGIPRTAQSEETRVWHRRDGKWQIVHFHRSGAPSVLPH

Chain of Calcium/calmodulin-dependent protein kinase type 1D (Homo sapiens) (Q8IU85 whole entry, looked up): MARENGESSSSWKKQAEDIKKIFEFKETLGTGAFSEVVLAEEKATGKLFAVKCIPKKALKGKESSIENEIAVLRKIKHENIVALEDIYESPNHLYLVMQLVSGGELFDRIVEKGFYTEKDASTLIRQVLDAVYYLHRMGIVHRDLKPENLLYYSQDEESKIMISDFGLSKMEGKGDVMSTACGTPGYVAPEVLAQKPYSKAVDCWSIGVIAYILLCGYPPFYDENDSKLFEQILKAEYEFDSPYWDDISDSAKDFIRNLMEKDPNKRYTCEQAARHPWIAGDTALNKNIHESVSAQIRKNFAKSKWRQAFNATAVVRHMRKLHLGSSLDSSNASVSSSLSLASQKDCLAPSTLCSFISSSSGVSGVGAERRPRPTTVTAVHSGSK
Chain of Ribosomal protein S6 kinase alpha-6 (Homo sapiens) (Q9UK32 whole entry): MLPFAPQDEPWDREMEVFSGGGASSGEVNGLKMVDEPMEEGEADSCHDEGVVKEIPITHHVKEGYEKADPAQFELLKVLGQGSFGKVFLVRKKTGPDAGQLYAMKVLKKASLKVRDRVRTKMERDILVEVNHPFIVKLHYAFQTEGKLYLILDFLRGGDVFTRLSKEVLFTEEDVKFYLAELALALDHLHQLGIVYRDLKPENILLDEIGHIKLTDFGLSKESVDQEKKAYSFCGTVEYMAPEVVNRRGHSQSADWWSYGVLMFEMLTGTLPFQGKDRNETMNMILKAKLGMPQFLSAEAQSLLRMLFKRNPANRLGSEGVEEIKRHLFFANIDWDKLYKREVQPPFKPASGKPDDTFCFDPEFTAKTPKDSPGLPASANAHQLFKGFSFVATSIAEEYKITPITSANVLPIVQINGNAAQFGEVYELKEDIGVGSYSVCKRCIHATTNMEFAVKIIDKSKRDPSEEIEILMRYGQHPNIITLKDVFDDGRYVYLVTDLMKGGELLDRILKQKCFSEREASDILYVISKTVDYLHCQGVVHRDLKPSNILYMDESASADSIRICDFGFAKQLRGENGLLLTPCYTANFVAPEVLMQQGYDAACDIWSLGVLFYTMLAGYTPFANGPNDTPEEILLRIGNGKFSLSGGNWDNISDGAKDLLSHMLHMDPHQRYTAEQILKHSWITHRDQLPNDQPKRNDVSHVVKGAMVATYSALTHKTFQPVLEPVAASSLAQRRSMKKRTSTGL
Chain of 5'-AMP-activated protein kinase catalytic subunit alpha-1 (Homo sapiens) (Q13131 whole entry, looked up): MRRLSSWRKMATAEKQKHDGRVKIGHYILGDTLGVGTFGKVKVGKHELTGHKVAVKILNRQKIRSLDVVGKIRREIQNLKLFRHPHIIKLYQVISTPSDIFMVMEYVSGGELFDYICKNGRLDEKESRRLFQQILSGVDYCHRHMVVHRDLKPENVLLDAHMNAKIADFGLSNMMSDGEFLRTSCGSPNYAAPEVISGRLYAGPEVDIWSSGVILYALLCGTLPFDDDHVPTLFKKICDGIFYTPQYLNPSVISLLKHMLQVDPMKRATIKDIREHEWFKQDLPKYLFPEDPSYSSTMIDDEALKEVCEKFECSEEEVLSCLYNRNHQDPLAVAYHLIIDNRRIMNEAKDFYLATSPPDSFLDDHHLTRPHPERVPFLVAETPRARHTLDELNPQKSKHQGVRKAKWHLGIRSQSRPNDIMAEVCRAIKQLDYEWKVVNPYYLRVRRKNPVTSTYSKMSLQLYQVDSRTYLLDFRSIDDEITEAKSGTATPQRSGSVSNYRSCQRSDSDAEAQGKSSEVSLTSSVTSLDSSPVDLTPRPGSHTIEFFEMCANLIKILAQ
Chain of 5'-AMP-activated protein kinase catalytic subunit alpha-2 (Homo sapiens) (P54646 whole entry, looked up): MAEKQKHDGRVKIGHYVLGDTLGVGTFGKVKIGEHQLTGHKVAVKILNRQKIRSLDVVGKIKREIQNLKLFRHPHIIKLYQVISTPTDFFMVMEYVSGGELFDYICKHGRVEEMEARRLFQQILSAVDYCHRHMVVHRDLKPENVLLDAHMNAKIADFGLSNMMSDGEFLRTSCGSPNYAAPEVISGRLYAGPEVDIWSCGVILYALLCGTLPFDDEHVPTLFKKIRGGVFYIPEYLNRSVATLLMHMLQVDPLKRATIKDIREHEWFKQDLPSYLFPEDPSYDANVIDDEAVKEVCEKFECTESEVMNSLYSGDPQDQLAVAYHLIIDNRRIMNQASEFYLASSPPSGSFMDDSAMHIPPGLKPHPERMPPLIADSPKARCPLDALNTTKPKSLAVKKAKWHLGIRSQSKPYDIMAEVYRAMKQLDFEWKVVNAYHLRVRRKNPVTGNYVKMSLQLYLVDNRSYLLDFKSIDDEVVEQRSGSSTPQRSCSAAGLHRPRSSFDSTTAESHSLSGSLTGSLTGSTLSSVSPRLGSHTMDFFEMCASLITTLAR

SMILES | inhibition [1] [%] | inhibition [2] [%] | inhibition [3] [%] | inhibition [4] [%] | inhibition [5] [%] | inhibition [6] [%] | inhibition [7] [%] | inhibition [8] [%] | inhibition [9] [%] | inhibition [10] [%] | inhibition [11] [%] | inhibition [12] [%] | inhibition [13] [%] | inhibition [14] [%] | inhibition [15] [%] | inhibition [16] [%] | inhibition [17] [%] | inhibition [18] [%] | inhibition [19] [%] | inhibition [20] [%]
COc1cc2ncn(-c3cc(OCCc4ccccc4)c(C(N)=O)s3)c2cc1OC | 2.25 | 0.21 | 3.41 | -0.42 | -1.95 | 2.58 | 2.59 | 2.79 | 4.42 | 1.45 | 1.32 | 1.92 | 9.13 | 41.5 | 76.9 | 58.3 | 80.3 | 0.21 | 1.85 | 1.3
COc1ccc2cc(-c3c(-c4ccncc4)nc(-c4ccc([S+](C)[O-])cc4C)n3C)ccc2c1 (stereo not given) | 0.61 | -0.3 | 0.17 | -1.2 | 0.22 | -0.05 | 0.65 | -0.62 | -0.8 | 3.22 | 1.05 | -1.98 | 4.95 | -0.02 | 3.28 | 0.33 | 3.47 | 0 | 1.15 | -2.89
N#Cc1ccc(Oc2nccc(-c3c(-c4ccc(F)cc4)ncn3C3CCNCC3)n2)cc1 | 0.97 | 2.45 | 2.02 | 7.44 | 3.86 | 2.02 | 3.62 | 2.27 | 3.89 | 3.09 | 3.23 | -1.37 | 0.67 | -2.05 | 0.23 | 0.71 | 2.75 | 0.44 | 0.96 | 2.95
Fc1ccc(-c2ncn(C3CCNCC3)c2-c2ccnc(Oc3ccc(Oc4ccccc4)cc3)n2)cc1 | 3.14 | 1.53 | 2.46 | 3.23 | 3.39 | 4.76 | 2.42 | 2.46 | 4.03 | 8.18 | 3.68 | 0.78 | 0.71 | 3.46 | -0.07 | 1.27 | 1.66 | -0.26 | 3.87 | 2.01
O=C(Nc1n[nH]c2cc(-c3cc(F)ccc3F)ccc12)C1CC1 | 2.43 | 2.46 | 1.25 | 0.34 | 0.08 | 2.01 | 0.16 | 2.72 | 2.32 | 3.84 | 9.82 | -2.28 | -2.43 | 2.17 | 15.3 | 3.03 | 14.1 | -0.34 | 1.27 | 1.96
COc1ccc(-c2ccc3c(NC(=O)C4CC4)n[nH]c3n2)cc1 | 0.85 | 1.6 | 6 | 1.24 | 3.76 | 2.58 | 3.92 | 1.15 | 2.02 | 0.53 | 1.68 | -0.56 | 0.04 | 0.19 | 4.83 | 3.16 | 10.7 | -0.49 | -0.83 | 0.49
